Data published in PubChem BioAssay AID435017 (Vanderbilt High Throughput Screening Facility, 2010).
Measured potencies and affinities stand elsewhere. Activity calls are given as the source filed them.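 The calls were made as follows: active = compounds with a dose-dependent response across tested concentrations; inactive = the rest.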

Target: ATP-sensitive inward rectifier potassium channel 1 (Homo sapiens) (UniProt P48048)
Experiment: Kir1.1 channel inhibitor analog potency – cell-based, thallium flux, analog library, SAR follow-up (AID 435017)

Chain of ATP-sensitive inward rectifier potassium channel 1 (Homo sapiens) (P48048 whole entry, looked up): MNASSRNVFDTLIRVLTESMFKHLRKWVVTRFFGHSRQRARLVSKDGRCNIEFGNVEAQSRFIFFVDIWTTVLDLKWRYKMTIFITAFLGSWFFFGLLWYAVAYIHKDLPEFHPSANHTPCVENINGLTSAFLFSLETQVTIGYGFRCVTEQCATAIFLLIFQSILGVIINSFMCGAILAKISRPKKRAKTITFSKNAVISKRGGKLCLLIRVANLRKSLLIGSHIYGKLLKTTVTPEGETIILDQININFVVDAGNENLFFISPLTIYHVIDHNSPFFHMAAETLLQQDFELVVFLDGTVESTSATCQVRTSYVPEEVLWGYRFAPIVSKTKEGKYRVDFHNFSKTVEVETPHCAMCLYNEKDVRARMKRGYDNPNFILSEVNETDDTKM

| SMILES | outcome |
| --- | --- |
| O=[N+]([O-])c1ccc(CN2CCOCCOCCN(Cc3ccc([N+](=O)[O-])cc3Cl)CCOCC2)c(Cl)c1 | inactive |
| Fc1ccc(CN2CCOCCOCCN(Cc3ccc(F)c(F)c3)CCOCC2)cc1F | inactive |
| O=C(c1ccc([N+](=O)[O-])cc1)N1CCOCCOCCN(C(=O)c2ccc([N+](=O)[O-])cc2)CCOCC1 | inactive |
| O=[N+]([O-])c1ccc2nc(COCc3nc4ccccc4[nH]3)[nH]c2c1 | inactive |
| O=C(Nc1ccc([N+](=O)[O-])cc1)N1CCOCCOCCN(C(=O)Nc2ccc([N+](=O)[O-])cc2)CCOCC1 | inactive |
| CN(C)S(=O)(=O)c1ccc2nc(COCc3nc4ccc(S(=O)(=O)N(C)C)cc4[nH]3)[nH]c2c1 | inactive |
| COCCN(CCOC)Cc1ccc([N+](=O)[O-])cc1 | inactive |
| CS(=O)(=O)c1ccc(CN2CCOCCOCCN(Cc3ccc(S(C)(=O)=O)cc3)CCOCC2)cc1 | inactive |
| O=[N+]([O-])c1ccc(CN2CCOCCOCCN(Cc3ccc([N+](=O)[O-])cc3[N+](=O)[O-])CCOCC2)c([N+](=O)[O-])c1 | inactive |
| O=[N+]([O-])c1ccc(S(=O)(=O)N2CCOCCOCCN(S(=O)(=O)c3ccc([N+](=O)[O-])cc3)CCOCC2)cc1 | inactive |
| O=S(=O)(c1ccc(CN2CCOCCOCCN(Cc3ccc(S(=O)(=O)C(F)(F)F)cc3)CCOCC2)cc1)C(F)(F)F | inactive |
| c1ccc2[nH]c(COCc3nc4ccccc4[nH]3)nc2c1 | inactive |
| Fc1ccc2nc(COCc3nc4ccc(F)cc4[nH]3)[nH]c2c1 | inactive |
| O=[N+]([O-])c1cccc(CN2CCOCCOCCN(Cc3cccc([N+](=O)[O-])c3)CCOCC2)c1 | inactive |
